An excerpt weighted towards active compounds, which were near 19% of everything screened.
TDP1 cell CPT – DT40-hTDP1 cell growth loss with CPT; actives 12% (n = 420,000); Potency, µM (highest dose often 46.2 µM), inactives show at the highest dose activity change, negative = growth inhibition, actives largely listed as inhibitors; chicken DT40 Tdp1-/-;hTDP1 cells + 20 nM CPT, ATP luminescence, 48 h; further: potency means the concentration at half of the fitted maximal effect; nearly all actives have a fitted effect of over 55% in size
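Chicken DT40 Tdp1-/- cells complemented with human TDP1, 400 cells/well, exposed to compounds plus 20 nM camptothecin for at least 48 h at 37 C; viability read as ATP content by CellTiter-Glo luminescence.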
HT1080NT lethal – kills 2HG-producing HT-1080-NT fibrosarcoma cells | HT-1080-NT fibrosarcoma viability, CellTiter-Glo ATP luminescence, 48 h | Potency, µM (top dose mostly 46.1 µM), without a hit: at the top dose activity, negative = less viability, usual class: cytotoxic | actives 1.6% (n = 360,000) | AID 686970;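 further: NT is the 2HG producing partner of a matched IDH1 knockdown line; potency means the concentration at half of the fitted maximal effect; 0% = DMSO-treated cells and -100% = media-only wells without cells; nearly all actives have a fitted effect of over 55% in size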
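HT-1080-NT fibrosarcoma cells (2HG-overproducing), 750 cells/well in RPMI with 5% FBS, dosed after 2 h and incubated 48 h at 37C. CellTiter-Glo luminescence normalized to DMSO and no-cell wells; concentration-response curves fitted and classed.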
HT1080 IDH1KD tx – kills HT-1080 cells with IDH1 knockdown | Potency, µM (titrated, usually from 46.1 µM), without a hit: at the top dose activity, negative = toxicity, usual class: cytotoxic | HT-1080 IDH1 knockdown viability, ATP luminescence, 48 h | actives 2% (n = 360,000) | AID 686971;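 further: potency means the concentration at half of the fitted maximal effect; 0% = DMSO wells and -100% = cell-free medium wells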
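CellTiter-Glo luminescence after 48 h compound exposure at 37 degrees C of IDH1-knockdown HT-1080 cells in 5% FBS RPMI. %Activity scaled between DMSO wells and cell-free media wells, with curves fitted and assigned curve classes.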
DT40 TDP1 no CPT – qHTS for Inhibitors of human tyrosyl-DNA phosphodiesterase 1 (TDP1): qHTS in cells in absence of CPT | DT40 Tdp1-/- hTDP1 cells, no CPT, ATP luminescence, 48 h | Potency, µM (top dose mostly 46.2 µM), for the others: top-dose activity change, negative = growth inhibition, usual class: inhibitors | actives 15% (n = 420,000); further: potency means the concentration at half of the fitted maximal effect; nearly all actives have a fitted effect of over 55% in size
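Growth of hTDP1-complemented DT40 Tdp1-knockout cells is measured by ATP luminescence after at least 48 hr compound exposure at 37 °C, with DMSO substituting for the 20 nM CPT used in the parallel screen.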
IL-1B inflam inh – inflammasome signaling inhibition, IL-1 beta readout; THP-1 LPS/ATP IL-1B secretion, AlphaLISA, 16 h; active compounds read low; activity change, % at 57.5 µM; actives 4.7% (n = 360,000); AID 743279; in the data active means activity change below about -50%; inconclusive means mostly about -30% to -49%
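THP-1 cells pretreated 1 hr with compounds (up to 57.5 uM final), then stimulated with LPS (250 ng/mL final) plus ATP (1.25 mM final); secreted IL-1B measured by AlphaLISA after 16 hr, decreased signal indicating inhibition.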
Numbers without * were called inactive; [ ] = dose if it differs, or a comment. Unless noted, the call rests on the fitted dose curve; in most records, active means well fitted curve in the direction sought with a large enough effect; inconclusive means small, poorly fitted or top-dose-only effect, or another doubt; inactive means no such curve, though single readings can be large; an effect the other way counts as inactive or inconclusive. Unless noted, on the % scale 0 is the no-effect control and ±100 the full control effect.

Screening Nc1ccc(CNC(=O)c2cc3cc(Cl)ccc3nc2N)cc1 returned TDP1 cell CPT inconclusive, HT1080NT lethal inconclusive, HT1080 IDH1KD tx -21%, DT40 TDP1 no CPT inconclusive and IL-1B inflam inh 15.
CN1CCN(C(=O)Cn2ncc3c([nH]c4ccccc43)c2=O)CC1 was read as TDP1 cell CPT 0%, HT1080NT lethal -4%, HT1080 IDH1KD tx 2%, DT40 TDP1 no CPT -5% and IL-1B inflam inh 3.
`CCN(CC(=O)Nc1ccc(Br)c(C)c1)CC(=O)NC(C)C` gave TDP1 cell CPT inconclusive, HT1080NT lethal -14%, HT1080 IDH1KD tx -8%, DT40 TDP1 no CPT 15µM* and IL-1B inflam inh -3.
Screening COc1cccc(NC(=O)Nc2ccc3c(c2)N(C)C(=O)CS3)c1 returned TDP1 cell CPT inconclusive, HT1080NT lethal inconclusive, HT1080 IDH1KD tx inconclusive, DT40 TDP1 no CPT 21µM* and IL-1B inflam inh inconclusive.
COc1ccc(/C=C/C(=O)Nc2nc3n(n2)C(c2ccc(F)cc2)C=C(c2ccccc2)N3)cc1 (configuration not stated) was read as TDP1 cell CPT 5.2µM* and DT40 TDP1 no CPT 3.7µM*.
`CC(C)(C)c1cccc(Cn2nnc3ccccc32)c1O` gave TDP1 cell CPT 29µM*, HT1080NT lethal inconclusive, HT1080 IDH1KD tx -1%, DT40 TDP1 no CPT 21µM* and IL-1B inflam inh -1.
Cc1ccc(NC(=O)COC(=O)c2nn(-c3ccc(Cl)cc3)cc2O)cc1 was read as TDP1 cell CPT -22%, HT1080NT lethal inconclusive, HT1080 IDH1KD tx inconclusive, DT40 TDP1 no CPT inconclusive and IL-1B inflam inh -1.
Screening NC(=S)N/N=C/c1cn(-c2ccccc2)nc1-c1cccnc1 returned TDP1 cell CPT 12µM*, HT1080NT lethal inconclusive, HT1080 IDH1KD tx inconclusive, DT40 TDP1 no CPT 2.9µM* and IL-1B inflam inh -19.
CCCCNC(=O)C[C@@H]1C[C@@]2(C(=O)OCC)CCCC=C2N(CCC2=CCCCC2)C1=O was read as TDP1 cell CPT 8.2µM*, HT1080NT lethal inconclusive, HT1080 IDH1KD tx -19%, DT40 TDP1 no CPT 8.2µM* and IL-1B inflam inh -2.
For O=C(CCc1ccccc1)Nc1nnc(-c2ccc3c(c2)OCCO3)o1 the results were TDP1 cell CPT -29%, HT1080NT lethal -14%, HT1080 IDH1KD tx -12%, DT40 TDP1 no CPT -28% and IL-1B inflam inh 9.
CC12CCC(/C(=C/NNc3ccc([N+](=O)[O-])cc3[N+](=O)[O-])C1=O)C2(C)C (configuration not stated) was read as TDP1 cell CPT 18µM*, HT1080NT lethal -15%, HT1080 IDH1KD tx -25%, DT40 TDP1 no CPT 18µM* and IL-1B inflam inh -7.
For COc1ccc(S[C@@H](CCN2CC[C@H](NC(=O)OCc3ccccc3)CCC2=O)c2ccccc2)cc1 the results were TDP1 cell CPT 18µM*, HT1080NT lethal inconclusive, HT1080 IDH1KD tx inconclusive, DT40 TDP1 no CPT 23µM* and IL-1B inflam inh -53*.
`COC(=O)NCC(c1ccc2c(c1)OCO2)N1CCN(c2ccccc2)CC1` (configuration not stated) gave TDP1 cell CPT inconclusive, HT1080NT lethal 3%, HT1080 IDH1KD tx 8%, DT40 TDP1 no CPT -25% and IL-1B inflam inh 14.
`CN(C)c1ccc(/C=C/c2ccnc3ccc(Br)cc23)cc1` gave TDP1 cell CPT 5.6µM* and DT40 TDP1 no CPT 5.6µM*.
CCCCNC(=O)C[C@@H]1C[C@@]2(C(=O)OCC)CCCC=C2N(Cc2ccc(Cl)cc2Cl)C1=O was read as TDP1 cell CPT 21µM*, HT1080NT lethal inconclusive, HT1080 IDH1KD tx -29%, DT40 TDP1 no CPT -92% and IL-1B inflam inh inconclusive.
O=C(COc1ccc(Cl)cc1Cl)N(Cc1ccco1)C1CCS(=O)(=O)C1 (configuration not stated) was read as TDP1 cell CPT -23%, HT1080NT lethal 0%, HT1080 IDH1KD tx 5%[9.24 µM], DT40 TDP1 no CPT -16% and IL-1B inflam inh 2.
N#C/C(=C(/O)CCl)c1nc2c(s1)CCc1ccccc1-2 was read as TDP1 cell CPT 12µM*, HT1080NT lethal inconclusive, HT1080 IDH1KD tx inconclusive, DT40 TDP1 no CPT 13µM* and IL-1B inflam inh -95*.
